Results on 17 compounds are retold here after PubChem BioAssay (NCATS).

Several values for one entry are separate records, joined by “and”; a condition that tells them apart may be missing. Equal entries are not always repeated. Records with an inconclusive call do not appear. Activity calls are given as the source filed them. Calls come from the whole dose curve.
Potency is the fitted concentration of half-maximal effect.

The experiment in a line: Primary qHTS to identify inhibitors of SARS-CoV-2 cell entry (AID 1645846). Note: nearly all actives have a fitted effect of over 45% in size. The following applies: SARS-CoV-2 pseudovirus cell entry assay, luminescence; activity change, negative = inhibition: at 57.1 µM (top of the series) unless noted; series mostly up to 57.1 µM. The method, boiled down:
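Data are normalized to wells receiving SARS-CoV-2-S pseudoparticles and those given bald particles. Entry signal was luciferase luminescence in stable hACE2 Expi293F cells, 48 hr post-infection, after 1 hr compound pretreatment.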
(Quantitative high-throughput screening tests each substance at several concentrations.)
As for `CO/N=C(/C(=O)N[C@@H]1C(=O)N2C(C(=O)[O-])=C(C[n+]3ccn4ncccc43)CS[C@H]12)c1nsc(N)n1`, the compound was called inactive. On to `NS(=O)(=O)c1cc2c(cc1C(F)(F)F)NC(Cc1ccccc1)NS2(=O)=O` (configuration not stated), for which the call was inactive. Still for that read-out and setting: with `O=C(O)CNC(=O)c1ccccc1` the entry was “inactive”. Consider `CC1COc2c(N3CCN(C)CC3)c(F)cc3c(=O)c(C(=O)O)cn1c23` (configuration not stated), for which the activity change, negative = inhibition was -0.258%. Same read-out and setting: the same measure for `O=C(O)C[C@H](O)C[C@H](O)/C=C/c1c(C2CC2)nc2ccccc2c1-c1ccc(F)cc1`: -3.35%.

For `COc1cc(NS(C)(=O)=O)ccc1Nc1c2ccccc2nc2ccccc12`, the Potency was 1 µM (active) and 708 nM (active). On to `CC(O)(P(=O)(O)O)P(=O)(O)O`, for which the outcome was inactive.

Regarding `NS(=O)(=O)c1cc(C(=O)O)cc(N2CCCC2)c1Oc1ccccc1`, the compound was classed as inactive.

Consider `NC(=O)c1ccccc1O`, for which the activity change, negative = inhibition is 1.57%. Consider `CC(=O)N1CCN(c2ccc(OC[C@H]3CO[C@](Cn4ccnc4)(c4ccc(Cl)cc4Cl)O3)cc2)CC1`, for which the Potency was 15.8 µM (active). Take `CN1C[C@@H]2C[C@H]1CN2c1cc2c(cc1F)c(=O)c(C(=O)O)cn2C1CC1`: the activity change, negative = inhibition was -27.1% [at 27.1 µM]. In the case of `Nc1nc2ccc(OC(F)(F)F)cc2s1`, the call was inactive. Same read-out and setting: with `CC(=O)Oc1cc(C(C)C)c(OCCN(C)C)cc1C` the entry was “inactive”. In the case of `O=c1[nH]c(=O)n([C@H]2C[C@H](O)[C@@H](CO)O2)cc1F`, the activity change, negative = inhibition was -90.3% and -94.8%.

Take `CCCc1ccc(OCC(=O)N2CCN(C(=O)COc3ccc(CCC)cc3OC)CC2)c(OC)c1`: the activity change, negative = inhibition was -6.24%. With `CNC(=O)c1c(I)c(NC(C)=O)c(I)c(C(=O)O)c1I`, the compound was classed as inactive. Consider `CCn1cc(C(=O)O)c(=O)c2cnc(N3CCCC3)nc21`, for which the activity change, negative = inhibition is 0.588% [at 11.3 µM].
